# Records with an inconclusive call do not appear. Entries that show only a call come without a potency. A number with no mark means an inactive call. Activity calls are given as the source filed them. The call rests on the fitted dose curve; in most records, active means well fitted cell-killing curve with a large enough effect; inconclusive means small, poorly fitted or top-dose-only effect, or effect the other way; inactive means flat fitted curve, though single readings scatter.
# Assays:
# Assay in all cases: Primary qHTS to identify gynecologic anti-cancer compounds using libraries of approved drugs and bioactive compounds (AID 1345084); further: nearly all actives have a fitted effect of over 55% in size
# C33A = conditions: Gynecologic cancer cell panel viability, ATPlite luminescence, 48 h; series mostly up to 57.5 µM
# Summary of the method: (§1)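 Five-point cytotoxicity, 48 h drug exposure at 37 C, 5% CO2, on cells seeded 16 h beforehand. ATP content read by ATPlite luminescence.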
# CAOV3 = conditions: Gynecologic cancer cell panel viability, ATPlite luminescence, 48 h; series mostly up to 57.5 µM
# Summary of the method: as §1
# Es-2 = conditions: Gynecologic cancer cell panel viability, ATPlite luminescence, 48 h; series mostly up to 57.5 µM
# Summary of the method: as §1
# HeLa = conditions: Gynecologic cancer cell panel viability, ATPlite luminescence, 48 h; series mostly up to 57.5 µM
# Summary of the method: as §1
# Hek293T = conditions: Gynecologic cancer cell panel viability, ATPlite luminescence, 48 h, control line for the selectivity index; series mostly up to 57.5 µM
# Summary of the method: as §1
# JEG-3 = conditions: Gynecologic cancer cell panel viability, ATPlite luminescence, 48 h; series mostly up to 57.5 µM
# Summary of the method: as §1
# CASKI = conditions: Gynecologic cancer cell panel viability, ATPlite luminescence, 48 h; series mostly up to 57.5 µM
# Summary of the method: as §1
# OV90 = conditions: Gynecologic cancer cell panel viability, ATPlite luminescence, 48 h; series mostly up to 57.5 µM
# Summary of the method: as §1
# Tov112D = conditions: Gynecologic cancer cell panel viability, ATPlite luminescence, 48 h; series mostly up to 57.5 µM
# Summary of the method: as §1
# PA-1 = conditions: Gynecologic cancer cell panel viability, ATPlite luminescence, 48 h; series mostly up to 57.5 µM
# Summary of the method: as §1
# Tov-21-G = conditions: Gynecologic cancer cell panel viability, ATPlite luminescence, 48 h; series mostly up to 57.5 µM
# Summary of the method: as §1
# SKOV3 = conditions: Gynecologic cancer cell panel viability, ATPlite luminescence, 48 h; series mostly up to 57.5 µM
# Summary of the method: as §1
# Potency means the concentration at half of the fitted maximal effect.
Compound,Potency (C33A),Potency (CAOV3),Potency (Es-2),Potency (HeLa),Potency (Hek293T),Potency (JEG-3),Potency (CASKI),Potency (OV90),Potency (Tov112D),Potency (PA-1),Potency (Tov-21-G),Potency (SKOV3)
Cn1c(=O)c(F)c(Nc2ccc(I)cc2F)c2c(=O)n(CC(O)CO)cnc21 (stereo not given),inactive,inactive,3.16 µM (active),inactive,inactive,inactive,,,,,,
C=C1C(=O)OC2CC(C)=C(C(C)CCCOC(C)=O)C(OC(=O)CC(C)CC)C12 (stereo not given),inactive,inactive,,inactive,,,inactive,inactive,inactive,,,
Nc1ncnc2c1nc(Cl)n2C1OC2COP(=O)(O)OC2C1O (stereo not given),7.94 µM (active),5.62 µM (active),10 µM (active),11.2 µM (active),10 µM (active),15.8 µM (active),,,5.01 µM (active),8.91 µM (active),8.91 µM (active),
Cc1nc2ccc(CN(C)c3ccc(C(=O)NC(CCC(=O)O)C(=O)O)s3)cc2c(=O)[nH]1 (stereo not given),inactive,inactive,,,inactive,,inactive,inactive,0.282 µM (active),,,
FC(F)(F)c1ccccc1-c1cc(C(F)(F)F)c2nc(C3=NOC4(CCCCC4)C3)[nH]c2c1,inactive,inactive,inactive,inactive,inactive,inactive,,inactive,inactive,inactive,inactive,inactive
C=C[C@@]1(C)CCC2C(=CCC3[C@]2(C)CCC[C@@]3(C)C(=O)O)C1 (stereo not given in full),inactive,inactive,inactive,inactive,inactive,inactive,,inactive,,,inactive,inactive
C/C(=C\Cc1c(O)c(Cl)c(C)c(C=O)c1O)CC/C=C(\C)[C@H]1CC(=O)C(C)(C)O1,inactive,inactive,,,inactive,,inactive,inactive,inactive,,,inactive
CC1(C)CCC(C)(C)c2cc(C#Cc3ccc(C(=O)O)cc3)ccc21,inactive,inactive,inactive,inactive,inactive,inactive,,inactive,inactive,inactive,inactive,
CC(O)(C(=O)C1CC1(CO)COC1OC(CO)C(O)C(O)C1O)C1C(O)CC2C3CC=C4CC(O)CC(O)C4(C)C3C(O)CC21C (stereo not given),0.562 µM (active),1.78 µM (active),0.891 µM (active),1.41 µM (active),1.41 µM (active),,,4.47 µM (active),0.562 µM (active),1.78 µM (active),0.562 µM (active),
NCC1CCN(c2nccc(-c3ccc4ccccc4c3)n2)CC1,28.2 µM (active),28.2 µM (active),inactive,14.1 µM (active),,inactive,,inactive,,14.1 µM (active),,22.4 µM (active)
Cn1cc(-c2cnn3c(N)c(Br)c([C@@H]4CCCNC4)nc23)cn1,inactive,inactive,,,,,inactive,inactive,inactive,,,
Nc1nc2c(ncn2C2OC3COP(=O)(O)OC3C2O)c(=O)[nH]1 (stereo not given),inactive,inactive,inactive,inactive,inactive,inactive,,,inactive,inactive,inactive,inactive
CC#C[C@@H](CC(=O)O)c1ccc(OCc2cccc(-c3ccc(C(F)(F)F)cc3)c2)cc1,inactive,inactive,,,inactive,inactive,inactive,inactive,inactive,,inactive,inactive
CCCSc1nc(N[C@@H]2C[C@H]2c2ccc(F)c(F)c2)c2nnn([C@@H]3C[C@H](OCCO)[C@@H](O)[C@H]3O)c2n1,inactive,inactive,inactive,inactive,inactive,inactive,,inactive,inactive,inactive,inactive,inactive
CCC(C)CC(=O)OC1C(=O)C(CO)=CC(O)C1C(C)C (stereo not given),31.6 µM (active),28.2 µM (active),,,,,28.2 µM (active),,,31.6 µM (active),25.1 µM (active),
C[C@H](Oc1cc(-n2cnc3ccc(CN4CCN(C)CC4)cc32)sc1C(N)=O)c1ccccc1C(F)(F)F,15.8 µM (active),inactive,11.2 µM (active),5.01 µM (active),,3.16 µM (active),,inactive,7.94 µM (active),11.2 µM (active),,
CC(C)c1ccc(NC(=O)c2cccs2)c(-c2nc3ccccc3[nH]c2=O)c1,inactive,inactive,inactive,inactive,inactive,inactive,,inactive,inactive,inactive,inactive,
C=CC(=O)N1CCCC(n2nc(-c3ccc(Oc4ccccc4)cc3)c3c(N)ncnc32)C1 (stereo not given),inactive,inactive,inactive,inactive,inactive,inactive,,inactive,inactive,,,
Cc1sc2c(c1C)C(c1ccc(Cl)cc1)=N[C@H](CC(=O)NCCCCNC(=O)COc1cccc3c1C(=O)N([C@H]1CCC(=O)NC1=O)C3=O)c1nnc(C)n1-2,inactive,inactive,,,,,inactive,inactive,inactive,1.58 µM (active),1.78 µM (active),inactive

# — PubChem BioAssay (NCATS)
